Screening data as filed in PubChem BioAssay.
This is a sample that favours compounds with a hit; in the whole collection about 3.3% have one here.
PRMT1 FP inh – blocks human protein arginine methyltransferase 1. Q99873. recombinant PRMT1, activity-based probe fluorescence polarization. inhibition, % at 2.79 µM. 370,000 tested, 1.3% active. AID 652257;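 active means inhibition above about 21% made by adding two undisclosed values, limit read from the data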
Target sequence (Q99873 whole entry, looked up): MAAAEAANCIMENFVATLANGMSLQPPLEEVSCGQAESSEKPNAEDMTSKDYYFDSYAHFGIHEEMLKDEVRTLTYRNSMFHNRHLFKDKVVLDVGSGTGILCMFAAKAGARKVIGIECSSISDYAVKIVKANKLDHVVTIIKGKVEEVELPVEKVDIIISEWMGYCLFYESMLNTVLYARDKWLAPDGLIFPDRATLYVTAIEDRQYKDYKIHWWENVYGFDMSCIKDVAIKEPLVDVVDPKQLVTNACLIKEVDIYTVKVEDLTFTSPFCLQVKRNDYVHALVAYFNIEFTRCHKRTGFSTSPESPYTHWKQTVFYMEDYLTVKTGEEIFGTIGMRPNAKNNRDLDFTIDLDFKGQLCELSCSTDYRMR
MBD2 DNA inh – inhibitors of human MBD2 binding to methylated oligonucleotide | Q9UBB5 | TR-FRET | inhibition, % at 4.4 µM | 370,000 tested, 0.31% active | AID 686964; in the data active means inhibition above about 13%
M18AAP inhibitor – blocks P. falciparum M18 aspartyl aminopeptidase; inhibition, % at 7.35 µM; recombinant PfM18AAP, H-Glu-NHMec fluorogenic cleavage; 290,000 tested, 1.2% active;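 active means inhibition above the campaign mean inhibition over all tested compounds plus 3 SD, cut at about 28% in these data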;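 further: 0% = plate median of test compound wells and 100% = 2 mM ZnCl2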
PfG6PD inh – PfG6PD (Plasmodium falciparum) enzyme inhibition; PfGluPho enzyme, NADPH resazurin-diaphorase fluorescence; inhibition, % at 20 µM; 350,000 tested, 0.78% active;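 active means inhibition reaching at least a set limit at 20 µM in the primary screen, cut at about 59% in these data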;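 further: 0% = DMSO wells with substrate and 100% = DMSO wells lacking glucose-6-phosphate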
UHRF1 MBD2 ctr – blocks human UHRF1 binding to methylated DNA. Q96T88. 370,000 tested, 0.75% active. UHRF1 binding to methylated oligo, TR-FRET. inhibition, % at 4.4 µM; in the data active means inhibition above about 21%;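 further: UHRF1 SRA domain binding a hemimethylated CpG hairpin DNA probe; 0% = median of test compound wells and 100% = reference inhibitor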
PfGluPho conf – PfG6PD inhibition, single-dose confirmed; shares compounds with PfG6PD inh; recombinant PfGluPho, NADPH-diaphorase-resazurin fluorescence; inhibition, % at 20 µM; 2,400 tested, 34% active;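 active means inhibition of at least 50% at 20 µM in any single replicate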;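 further: 0% = DMSO with substrate and 100% = DMSO lacking glucose-6-phosphate substrate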
Diaphorase 10uM – diaphorase inhibition or oxidation at 10 uM NADPH; diaphorase-coupled resazurin reduction, fluorescence, NADPH 10 uM; inhibition, % at 20 µM; AID 504862; shares compounds with PfG6PD inh; 820 tested, 39% active;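 active means average inhibition reaching 50% or more with the compound at 20 µM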;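 further: resorufin red fluorescence formed as diaphorase reduces resazurin using NADPH; 0% = DMSO with enzyme and 100% = DMSO without enzyme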
Diaph ctr 30uM – counter-screen for P. falciparum G6PD inhibitors: diaphorase inhibitors, oxidizers; shares compounds with PfG6PD inh; Diaphorase/resazurin coupled assay, resorufin fluorescence, 30 uM NADPH; inhibition, % at 20 µM; 820 tested, 29% active; AID 504863;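 active means inhibition averaging 50% or more, tested at 20 µM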;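 further: 0% = DMSO with enzyme and 100% = DMSO wells lacking diaphorase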
The depositor's hits bear a star; x = no result shown.

SMILES | PRMT1 FP inh | MBD2 DNA inh | M18AAP inhibitor | PfG6PD inh | UHRF1 MBD2 ctr | PfGluPho conf | others
CCC(C)(C)c1nnc(NC(=O)C2CCN(C(=O)c3ccco3)CC2)s1 | 10 | -2 | 28 | 79* | -1 | 61* | Diaphorase 10uM=-37;Diaph ctr 30uM=-15
Cc1ccc(-c2nc3c4ccccc4ccn3c2CC2CCCCC2)cc1 | 3 | 12 | x | x | 20 | x
CC(C)c1[nH]nc2c1C(c1ccccc1)NC2=O (stereo not drawn) | -4 | 2 | x | x | 0 | x
N#Cc1cc([N+](=O)[O-])ccc1Oc1cccc(/C=N/NC(=O)c2cccc(Cl)c2)c1 | x | x | 0 | 119* | x | 62* | Diaphorase 10uM=60*;Diaph ctr 30uM=59*
Oc1ccc(/C=N/N2CCOCC2)c(O)c1O | 8 | -3 | 34* | 87* | 7 | 48
COC(=O)[C@]12C[C@H](CC(=O)N3CCN(C(=O)c4ccco4)CC3)C(=O)N(Cc3ccc(Cl)cc3Cl)C1=C[C@H](COCc1ccccc1)O[C@@H]2C | -4 | -2 | x | x | 0 | x
COc1ccc(N2CCN(C(=O)Cn3nnc(-c4ccccc4N)n3)CC2)cc1 | 1 | 0 | -3 | -14 | -1 | x
Cc1cc(OCCSc2nnc(-c3cccs3)n2C)ccc1Cl | 4 | 7 | 2 | 70* | 3 | 22
COc1ccc(/C=C2\CCCc3c2nc2ccccc2c3C(=O)O)cc1OC | x | x | 3 | x | x | x
C[C@H](CO)N1C[C@H](C)[C@H](CN(C)C(=O)Nc2ccc(C(C)(C)C)cc2)OCc2cnnn2CCCC1=O | -2 | -5 | x | 5 | 0 | x
NS(=O)(=O)c1ccc(O)c(NC(=O)c2ccc([N+](=O)[O-])o2)c1 | 22* | -6 | -2 | 78* | 42* | 14
Cc1ccc(S(=O)(=O)Nc2ccccc2N2CCCCC2)cc1 | -5 | -3 | x | 95* | 0 | 35
O=C(Nc1ccon1)c1ccc(F)c(S(=O)(=O)N2CCCCC2)c1 | -1 | -4 | 4 | -13 | 0 | x
O=C(c1cc(-c2ccc(Cl)cc2)n(-c2cc(Cl)ccc2Cl)n1)N1CCOCC1 | -3 | 3 | 0 | 78* | 1 | 35
N=c1n(CCN2CCCCC2)c2ccccc2n1CC(=O)c1ccc(Cl)c(Cl)c1 | 5 | 4 | 2 | 93* | -1 | 4
Cc1cccc(S(=O)(=O)Nc2cc(Cl)ccc2N2CCOCC2)c1 | 1 | 1 | x | 87* | 2 | 31
CCC(C)(C)c1nnc(NC(=O)c2cccc([N+](=O)[O-])c2)s1 | -3 | -1 | -10 | 116* | 0 | 88* | Diaphorase 10uM=93*;Diaph ctr 30uM=64*
CCOc1ccc(C(=S)NC2CCCCC2)cc1OC | 7 | -1 | 24 | 62* | 3 | 14
Cc1cccc(C(=O)NN2C(=O)C3C(c4ccccc4)C=CC(c4ccccc4)C3C2=O)c1 (stereo not drawn) | 1 | 2 | -4 | -27 | -1 | x
O=C(Nc1ccc2c(c1)OCCO2)c1cc2ccccc2o1 | -3 | -2 | -4 | 72* | 2 | 28
CCOc1ccc(N(CC(=O)N/N=C/c2cc([N+](=O)[O-])ccc2Cl)S(C)(=O)=O)cc1 | 0 | -1 | -8 | 87* | -1 | 60* | Diaphorase 10uM=72*;Diaph ctr 30uM=46
CCOc1ccc(NC(=S)Nc2ccc3nsnc3c2)cc1 | 17 | -9 | 14 | 64* | 10 | 13
COc1cc(/C(C)=N/Nc2ccc(C(=O)O)cc2)cc(OC)c1OC | 5 | -3 | 23 | -9 | -1 | x
CN1CCN(S(=O)(=O)c2ccc(N3CCN(c4ccc(O)cc4)CC3)c([N+](=O)[O-])c2)CC1 | 10 | 0 | x | 72* | -1 | 31
COC(=O)C(N)Cc1ccc(O)cc1 (stereo not drawn) | -1 | -2 | 5 | 1 | 0 | x
SMILES | PRMT1 FP inh | MBD2 DNA inh | M18AAP inhibitor | PfG6PD inh | UHRF1 MBD2 ctr | PfGluPho conf | others
O=c1oc2ccccc2c(NCc2ccccc2)c1[N+](=O)[O-] | 0 | 0 | 4 | 8 | 6 | x
CCN1CCN(C(=O)/C=C/c2ccc(C(C)C)cc2)CC1 | 1 | -1 | x | -3 | -2 | x
O=C(CSc1ncn[nH]1)Nc1ccccc1Sc1ccc(Cl)cc1 | -1 | 6 | 4 | 110* | -2 | 68* | Diaphorase 10uM=59*;Diaph ctr 30uM=57*
COC(=O)c1sccc1NC(=O)c1ccc(C)cc1 | 0 | -4 | 2 | -3 | 1 | x
S=C(Nc1ccc(Cl)cc1)Nc1cccc2cnccc12 | 3 | -7 | 14 | 75* | 15 | -8
O=S(=O)(c1ccccc1)N1CCSC1c1ccco1 (stereo not drawn) | 4 | -2 | -3 | 34 | -2 | x
CC(COc1cccc(Br)c1)CN1CCC(C(O)(c2ccccc2)c2ccccc2)CC1 (stereo not drawn) | -3 | 3 | x | x | 3 | x
CC(C)c1ccc(C(=O)CSc2ncn[nH]2)cc1 | 3 | -5 | 25 | 28 | 0 | x
CCn1c2ccccc2nc2cc3c(cc21)c(Cl)c(=O)c1ccccc13 | 20 | 0 | x | 94* | 0 | 40
COc1cccc(C(=O)N/N=C(/CCC(=O)O)c2ccccc2)c1 | 1 | -6 | -2 | -8 | -1 | x
COc1ccc(CNC(=O)CCNS(=O)(=O)c2ccc3[nH]c(=O)oc3c2)cc1 | -4 | -3 | x | x | 4 | x
Cc1oc2c(c1C(=O)c1ccccc1)C(=O)C(=O)c1ccccc1-2 | 4 | 2 | 7 | 108* | 7 | 101* | Diaphorase 10uM=90*;Diaph ctr 30uM=91*
COc1cccc(C(=O)OCCCOC(=O)c2cccc(OC)c2OC)c1OC | 0 | -1 | 1 | 4 | -2 | x
COc1ccc(Cl)cc1NC(=O)CN(C)C(=O)Cc1ccc2c(c1)CCC2 | -3 | -1 | -14 | 84* | 1 | 57* | Diaphorase 10uM=53*;Diaph ctr 30uM=52*
O=[N+]([O-])c1ccccc1C1Nc2cccc3cccc(c23)N1 | 29* | -1 | -9 | 67* | -1 | 8
CC(C)Cn1cnc2c(c1=N)C(c1ccccc1)C1=C(CC(C)(C)CC1=O)O2 (stereo not drawn) | -3 | -3 | 0 | 1 | 0 | x
CC1(C)C=C2C(N(CC3CC3)C(=N)N2C(=O)OCc2ccccc2)n2c(=O)n(-c3ccccc3)c(=O)n21 (stereo not drawn) | -2 | 0 | x | x | 3 | x
Cc1ccc2nc(-c3ccc(SCC(=O)N4CCc5ccccc54)nc3)[nH]c2c1 | 1 | 2 | 0 | 59 | 0 | 12
NC(=S)N/N=C/c1ccc(-n2nncc2-c2ccc(Cl)cc2)cc1 | x | x | 4 | 73* | x | 22
Nc1ccccc1SCC(=O)Nc1cccc2ccccc12 | 4 | -3 | 3 | 67* | -7 | 10
Cn1c(=O)c2c([nH]c(=S)n2Cc2ccc(Cl)cc2)n(C)c1=O | 3 | 2 | 30* | 62* | 1 | 25
